Assay outcomes from PubChem BioAssay.
AmpC inh detg: blocks E. coli AmpC beta-lactamase in detergent assay. 370,000 compounds, 0.041% hits. Potency, µM (doses to about 114 µM), for the others: at the highest dose activity change, negative = inhibition, actives largely listed as inhibitors. AmpC hydrolysis of nitrocefin, absorbance 480 nm, 0.01% Triton;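 note: 0% = no-compound wells and -100% = no-enzyme wells; nearly all actives have a fitted effect of over 25% in size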
Target sequence (P00811 whole entry, looked up): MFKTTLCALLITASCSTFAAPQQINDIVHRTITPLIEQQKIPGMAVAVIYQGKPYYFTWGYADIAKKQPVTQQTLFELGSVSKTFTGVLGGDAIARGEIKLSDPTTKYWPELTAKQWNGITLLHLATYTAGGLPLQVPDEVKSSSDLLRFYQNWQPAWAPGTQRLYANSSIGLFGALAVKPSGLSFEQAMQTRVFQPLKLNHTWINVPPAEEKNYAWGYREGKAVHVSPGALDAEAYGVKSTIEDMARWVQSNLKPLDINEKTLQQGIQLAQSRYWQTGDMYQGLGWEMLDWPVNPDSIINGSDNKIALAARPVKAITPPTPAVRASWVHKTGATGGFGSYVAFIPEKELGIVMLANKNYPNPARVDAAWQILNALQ
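AmpC (5.3 nM in the dispensed reagent) in 20 mM phosphate pH 7.0 with 0.01% (detergent screen) or 0.0001% Triton X-100 was preincubated with compounds for 15 min at room temperature. Nitrocefin was then added from an 800 uM solution, and hydrolysis was followed at 480 nm.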
VACV mCherry inh: vaccinia inhibition (mCherry reporter); 310,000 compounds, 0.63% hits; Potency, µM (highest dose often 36.5 µM), for the others: top-dose activity change, negative = inhibition, usual class: inhibitors; Vaccinia virus mCherry reporter infection, fluorescence; calls by dose curve; tested in A549 cells; note: % is set by controls: 0 for no effect and ±100 for the full control effect; nearly all actives have a fitted effect of over 35% in size
AmpC inh no detg: inhibitors of E. coli AmpC beta-lactamase without detergent; P00811; AmpC nitrocefin hydrolysis, absorbance 480 nm, 0.0001% Triton; Potency, µM (highest dose often 57.1 µM), inactives show top-dose activity change, negative = inhibition, most hits filed as inhibitors; 330,000 compounds, 0.52% hits;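 note: plate controls were no compound for no effect and no enzyme for full effect; nearly all actives have a fitted effect of over 20% in size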
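AmpC (5.3 nM in the dispensed reagent) in 20 mM phosphate pH 7.0 with 0.01% (detergent screen) or 0.0001% Triton X-100 was preincubated with compounds for 15 min at room temperature. Nitrocefin was then added from an 800 uM solution, and hydrolysis was followed at 480 nm.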
SARS PLP yeast: inhibitors of SARS-CoV papain-like protease in yeast. Potency, µM (titrated, usually from 32.9 µM), without a hit: at the highest dose activity, positive = growth rescue, hits mostly activators. S. cerevisiae expressing SARS-CoV PLpro, growth rescue. AID 485353. 330,000 compounds, 0.19% hits; calls by dose curve; note: 0% is about no effect; nearly all actives have a fitted effect of over 55% in size
Vaccinia Venus: inhibitors of vaccinia virus (Venus reporter); Vaccinia virus Venus reporter expression, fluorescence; Potency, µM (top dose mostly 36.5 µM), inactives show at the top dose activity change, negative = inhibition, hits mostly inhibitors; 330,000 compounds, 0.46% hits; calls by dose curve; tested in A549 cells; note: % is set by controls: 0 for no effect and ±100 for the full control effect; nearly all actives have a fitted effect of over 30% in size
* = called active by the depositor; i = inactive; ? = inconclusive; . = no result given. The list is not random: actives were taken first. Their share in the collection is about 1.3%. Unless noted, calls come from the whole dose curve; as a rule, active = well fitted curve in the direction sought with a large enough effect; inconclusive = small, poorly fitted or top-dose-only effect, or another doubt; inactive = no such curve, though single readings can be large; an effect the other way counts as inactive or inconclusive. Potency is the fitted concentration of half-maximal effect.

SMILES | AmpC inh detg | VACV mCherry inh | AmpC inh no detg | SARS PLP yeast | Vaccinia Venus
O=C(N/N=C/C1CC=CCC1)c1ccccc1O (configuration not stated) | ? | . | -14% | -4% | -21%
C[C@]1(O)CCC2C3CC[C@@H]4CC(=O)CC[C@]4(C)C3CC[C@@]21C (some centres not stated) | . | -9% | 20% | -3% | -14%
Cc1cccc(NC(=O)C(NS(=O)(=O)c2ccc3c(c2)CCC(=O)N3)c2ccccc2)n1 (configuration not stated) | -6% | . | 25µM* | 0% | .
COC(=O)c1cc(CNC(=O)c2cccc(N(C)C)c2)cc(NC(=O)c2ccccc2Cl)c1 | . | -12% | . | . | -19%
CSc1ccc(CN2CCC(N3CCC(C(=O)NC4CC4)CC3)CC2)cc1 | . | ? | . | . | -24%
CCN(CC)S(=O)(=O)c1ccc(-c2nnc(SCC(=O)Nc3nc(C)cs3)o2)cc1 | -10% | 5µM* | -2% | 4% | 11µM*
Oc1ccc(C[C@H]2CNC(=S)N2CC2CCCN2C[C@H](Cc2ccc(O)cc2)N2C[C@H](Cc3ccc(O)cc3)N(CC3CCCCC3)C2=S)cc1 (some centres not stated) | . | ? | . | . | 10µM*
COCc1ccc(CN2CCOc3c(cc(-c4cc(C)c5cccc(OC)c5n4)cc3OC)C2)o1 | . | -19% | . | . | 4%
COc1ccc(OC)c(/C=C/c2cc3ccccc3cn2)c1 | . | ? | . | . | -41%
COc1ccc(/C=C2\N=C(C)OC2=O)cc1OC(C)=O | -12% | . | -7% | 0% | .
Cc1c(C(=O)N(C)CC2CCCN(C)C2)cnn1-c1nccc(-c2ccco2)n1 (configuration not stated) | . | -16% | . | . | -9%
CCOC(=O)C1=C(C)NC(=S)NC1c1ccc(OC(=O)c2ccco2)cc1 (configuration not stated) | 3% | -10% | -29% | -10% | -1%
COC(=O)c1c(OCc2ccccn2)cc(=O)n2c1CCN(C(=O)c1cc(C(C)C)nn1C)CC2 | . | i | . | . | 0%
O=C(Cc1c[nH]c2ccccc12)N1CCC(n2c(C3CCCO3)nc3cc(C(F)(F)F)ccc32)CC1 (configuration not stated) | . | -14% | . | . | -12%
OC(COc1ccc2ccccc2c1)CN1CCN(c2ccc(F)cc2)CC1 (configuration not stated) | ? | 22% | 40µM* | -4% | 3%
Cc1cc(C(=O)N2CCOc3ccc(CN4CCC(Oc5cccnc5)CC4)cc3C2)c(C)o1 | . | -9% | . | . | 3%
O=C(CCCSc1nc(-c2ccco2)cc(C(F)(F)F)n1)Nc1ccc2c(c1)OCO2 | 15% | . | . | . | ?
O=C(c1ccccc1-n1cccn1)N1CCOc2c(cc(-c3ncc(C(F)(F)F)cc3Cl)cc2OCC2CCCO2)C1 (configuration not stated) | . | -8% | . | . | -5%
CC(Cl)=CCn1c(NCCc2ccccc2)nc2c1c(=O)n(C)c(=O)n2C | . | 3% | . | . | -26%
N=C(N)SCc1cn(-c2ccccc2)nc1-c1ccc(Br)cc1 | 0% | 11µM* | -32% | 0% | ?
C[C@]12CC[C@H]3[C@@H](CC[C@]4(O)C[C@@H](O)CC[C@]34C=O)[C@@]1(O)CC[C@@H]2C1=CC(=O)OC1 | 3% | 1µM* | -11% | . | 1µM*
CCN(CC)CCNC(=O)c1cnn(-c2nccc(-c3cc4ccccc4o3)n2)c1C | . | -14% | . | . | -4%
CN(C)CCCN1c2ccc(O)cc2Sc2ccc(Cl)cc21 | . | -15% | . | . | ?
CCN(CC)c1ccc(/C=N/NC(=O)c2ccc3nc[nH]c3c2)c(O)c1 | -1% | 11µM* | -47% | 3.2µM* | ?
COCCNC(=O)Cn1cc2c(n1)CCC(C)C2 (configuration not stated) | ? | -11% | -11% | -4% | -1%
SMILES | AmpC inh detg | VACV mCherry inh | AmpC inh no detg | SARS PLP yeast | Vaccinia Venus
Cc1cc(Nc2cccc(F)c2)nc(NCc2ccccc2)n1 | ? | 13µM* | -21% | 8% | ?
CC(C)c1ccc2c(c1)C(N1CCNCC1)Cc1ccc(F)cc1S2 (configuration not stated) | . | 11µM* | . | . | ?
Cc1ccc(C(=O)Nc2ccccc2N2CCCCC2)cc1[N+](=O)[O-] | -13% | i | -22% | 1% | -7%
Cc1ccc(CNc2nc(CN3CCSCC3)nc3ccccc23)o1 | . | -18% | . | . | -8%
Oc1ccc(Nc2nc(N3CCCC3)c3ccccc3n2)cc1 | -3% | ? | -34% | -7% | 8.9µM*
CCn1c(C)nc2cc(C(=O)N/N=C/c3cccc(OC)c3O)ccc21 | 2% | 10µM* | 13% | 8% | ?
Cc1cc(C)n(-c2nc(Nc3ccccc3C(F)(F)F)nc(-n3nc(C)cc3C)n2)n1 | -6% | . | 113% | -7% | 13µM*
CSCCC(NC(=O)COc1ccccc1)C(=O)OCC(=O)c1ccccc1 (configuration not stated) | 3% | i | 2% | . | -3%
Cc1noc(C)c1S(=O)(=O)N1CCN(Cc2ccc3c(c2)OCO3)CC1 | -16% | -4% | 7.1µM* | 6% | -8%
COc1ccc(N(CC(=O)Nc2ccc3c(c2)OCCO3)S(=O)(=O)c2cccnc2)cc1 | 3% | . | 40µM* | 7% | .
Cc1nc([N+](=O)[O-])cn1CC(O)c1ccc2c(c1)OCO2 (configuration not stated) | . | -13% | . | . | -10%
COc1ccc(NC(=O)Cc2c[nH]c3ccccc23)cc1S(=O)(=O)N1CCCCC1 | -4% | -8% | 14µM* | 16% | 0%
Cc1cccc(/C=C/c2nc3ccccc3c(=O)[nH]2)c1 | -2% | -22% | -27% | 1% | -15%
CC1CCCCN1c1nnc(NC(=O)c2cc(-c3ccc(Br)cc3)on2)s1 (configuration not stated) | ? | -1% | 40µM* | 2% | -13%
O=C(Nc1ccc2nc3ccccc3nc2c1)c1ccccc1 | ? | 10µM* | -11% | -56% | ?
CCCCn1nc2cc(C(=O)NCc3cc(C(F)(F)F)cc(C(F)(F)F)c3)ccc2c1OC | 1% | i | 5.6µM* | 3% | -18%
COc1ccccc1C1CN(Cc2cccc(O)c2)Cc2ccccc2O1 (configuration not stated) | . | -26% | . | . | -24%
O=S(=O)(NC1CC(NS(=O)(=O)OCC(Cl)(Cl)Cl)C2CCCCC12)OCC(Cl)(Cl)Cl (configuration not stated) | -9% | ? | -22% | 6% | 11µM*
O=[N+]([O-])c1ccc(N2CCN(S(=O)(=O)c3ccccc3)CC2)cc1NCc1cccnc1 | -5% | . | -17% | 0% | 18µM*
COC(=O)[C@@H]1N2C(=O)[C@@H](NC(=O)C(C)Oc3ccccc3)[C@H]2SC1(C)C (some centres not stated) | . | i | . | . | -14%
COc1ccc(C(=O)N(Cc2cc3cccc(C)c3nc2N(C)C)CC2CCCO2)cc1 (configuration not stated) | . | -11% | . | . | 11%
c1ccc(COc2ccc(Nc3ncnc4nc[nH]c34)cc2)cc1 | ? | 7.1µM* | -25% | -7% | -30%
Cc1[nH]n2c(=O)cc(C(C)C)nc2c1-c1ccccc1 | -8% | -7% | -25% | -2% | -20%
